High-throughput results: PubChem BioAssay, National Center for Advancing Translational Sciences (NCATS)
Menin MLL FP FL – menin-MLL binding inhibition, fluorescein peptide. Fluorescence polarization, fluorescein-MLL peptide displacement from menin. 290,000 tested, under 10 active. AID 1766. FP activity change, % at 61.4 µM; active = well fitted curve in the direction sought with a large enough effect in the polarisation, not every such curve was filed as active; inconclusive = small, poorly fitted or top-dose-only effect, or effect the other way, or a change in a side signal; inactive = no such curve, though single readings can be large or run the other way; the % refers to the polarisation; also: % of control where 0% means no effect
TRb SRC2 PPI – TRbeta-SRC2 interaction inhibition; TRbeta-SRC2 peptide binding, fluorescence polarization; receptor liganded with 1 µM T3; Potency, µM (doses to about 106 µM), for the others: at the top dose activity change, negative = inhibition, hits mostly inhibitors; 280,000 tested, 0.065% active; AID 1469; active = well fitted inhibition curve with a large enough effect; inconclusive = small, poorly fitted or top-dose-only effect, or effect the other way;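 also: potency is read from the fitted curve at half-maximal effect; plate controls were bound peptide for no effect and peptide without receptor for full effect; nearly all actives have a fitted effect of over 50% in size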
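Binding of a 20-amino-acid Texas Red SRC2 peptide (20 nM) to TRb ligand-binding domain (0.6 uM) with agonist T3 at 1 uM was followed by fluorescence polarization after a 5 hr room-temperature incubation.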
Menin MLL FP TR – menin-MLL binding inhibition, Texas Red mutant peptide | Potency, µM (top dose mostly 61.6 µM), for the others: at the top dose FP activity change, negative = inhibition, most hits filed as inhibitors | O00255 | Menin + Texas Red MLL mutant peptide, fluorescence polarization | 270,000 tested, 0.23% active; active = well fitted inhibition curve with a large enough effect in the polarisation, with a control signal flat, not every such curve was filed as active; inconclusive = small, poorly fitted or top-dose-only effect, or effect the other way, or a change in a side signal; inactive = no such curve, though single readings can be large or run the other way; the % refers to the polarisation; also: potency is read from the fitted curve at half-maximal effect; % of control where 0% means no effect
Target sequence (O00255 whole entry, looked up): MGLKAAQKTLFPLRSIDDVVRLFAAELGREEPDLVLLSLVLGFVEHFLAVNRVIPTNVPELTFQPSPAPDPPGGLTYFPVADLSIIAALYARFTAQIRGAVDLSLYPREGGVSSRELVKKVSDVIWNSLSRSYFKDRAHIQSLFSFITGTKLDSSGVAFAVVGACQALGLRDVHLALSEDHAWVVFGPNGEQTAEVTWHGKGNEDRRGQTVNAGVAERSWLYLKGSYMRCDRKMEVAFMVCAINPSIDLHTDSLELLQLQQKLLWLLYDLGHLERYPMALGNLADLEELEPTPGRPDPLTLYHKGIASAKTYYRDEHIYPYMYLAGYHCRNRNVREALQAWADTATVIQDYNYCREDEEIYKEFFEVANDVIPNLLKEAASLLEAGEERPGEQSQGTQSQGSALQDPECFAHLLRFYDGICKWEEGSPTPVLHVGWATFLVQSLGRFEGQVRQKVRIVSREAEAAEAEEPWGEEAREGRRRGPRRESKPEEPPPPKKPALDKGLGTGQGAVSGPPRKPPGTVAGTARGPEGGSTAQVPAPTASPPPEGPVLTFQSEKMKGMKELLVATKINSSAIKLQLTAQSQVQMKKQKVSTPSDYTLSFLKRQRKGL
TR SRC2 fluor cs – Texas Red fluorescence interference in TRb-SRC2 counter-screen; 280,000 tested, 0.29% active; AID 1479; Potency, µM (top dose mostly 106 µM), for the others: top-dose fluorescence change, negative = quenching; TRb/SRC2 Texas Red total fluorescence interference; active = well fitted curve in either direction with a large enough effect; inconclusive = small, poorly fitted or top-dose-only effect; also: potency is read from the fitted curve at half-maximal effect; % is scaled to controls: 0 for no effect and ±100 for the full control effect
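Flags fluorescent or light-absorbing compounds by total fluorescence, S + 2P, at 555 nm excitation and 632 nm emission. Mixture: 20 nM Texas Red SRC2 peptide, 0.6 uM human TRb LBD, 1 uM T3, 5% DMSO; compound exposure 5 h at ambient temperature.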
GoLoco inh red – blocks human Gai1 binding to RGS12 GoLoco peptide, red readout. P63096. 230,000 tested, 0.44% active. Gai1:RGS12 GoLoco peptide FP, rhodamine, 10 min. Potency, µM (highest dose often 61.6 µM), for the others: top-dose activity, negative = inhibition, hits mostly inhibitors; active = well fitted inhibition curve with a large enough effect, not every such curve was filed as active; inactive = no such curve, though single readings can be large or run the other way; also: potency is read from the fitted curve at half-maximal effect; % is scaled to controls: 0 for no effect and ±100 for the full control effect; nearly all actives have a fitted effect of over 30% in size
MLL CXXC-DNA inh – MLL CXXC-DNA interaction inhibition | Potency, µM (top dose mostly 115 µM), for inactives: at the top dose activity change, negative = inhibition, most hits filed as inhibitors | 290,000 tested, 0.037% active | MLL-CXXC / FITC-HOXA9 DNA fluorescence polarization | AID 2662 | Q03164; active = well fitted inhibition curve with a large enough effect in the polarisation, with a control signal flat, not every such curve was filed as active; inconclusive = small, poorly fitted or top-dose-only effect, or effect the other way, or a change in a side signal; inactive = no such curve, though single readings can be large or run the other way; the % refers to the polarisation; also: potency is read from the fitted curve at half-maximal effect
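Purified MLL-CXXC (added from a 7 uM solution) was preincubated 5 min at ambient with pinned compounds in 50 mM Tris-HCl pH 7.5, 50 mM NaCl, 1 mM DTT, 0.05% BSA. Fluorescein-labeled HOX-A9 DNA (50 nM solution) followed, 30 min, then polarization read.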
Numbers without * were called inactive; i = inactive; ? = inconclusive; / = no result shown; ! = not active in a repeat; [ ] = another dose, or the depositor's remark. In the library only some 0.5% were active in any assay of this set; here they are far more common.

SMILES | Menin MLL FP FL | TRb SRC2 PPI | Menin MLL FP TR | TR SRC2 fluor cs | GoLoco inh red | MLL CXXC-DNA inh
Cn1nc(C(=O)N2CCN(c3ccc([N+](=O)[O-])cc3)CC2)c2c1-c1ccccc1S(=O)(=O)C2 | 0 | / | 25µM* | / | / | 15%
CCCC(=O)Nc1ccc2nc(SCC(=O)Nc3ccc(N4CCOCC4)c(Cl)c3)sc2c1 | 3 | -18% | ? | 0% | 4.5µM* | 19%
CC(C)(C)c1ccc(C(=O)NCC(c2cccnc2)N2CCc3ccccc3C2)cc1 (stereo not drawn) | / | 2% | / | 11µM*[quencher] | / | /
Cc1cccc(OCc2ccc(-c3nc(C#N)c(N4CCN(c5ccccc5)CC4)o3)o2)c1 | / | -21% | / | 6310µM*[quencher] | / | /
CCn1c(/C=C/N(C(C)=O)c2ccccc2)[n+](CC)c2ccc(Cl)cc21 | 1 | -16% | -17% | -2% | 1.8µM* | 8%
OCCN(CCO)c1nc(N2CCCCC2)c2nc(N(CCO)CCO)nc(N3CCCCC3)c2n1 | ? | ? | ? | 40µM*![fluorescent] | -19% | ?
CCCCOCCOCCOC(C)=O | / | 2%[201 µM] | / | -5%[201 µM] | / | /
CC(C)c1ccc(OCC(=O)N(c2ccccn2)C2CCCCC2)cc1 | 0 | -26%[53 µM] | 0% | 5.6µM*[quencher] | 4% | 18%
Cc1nc2cc(-c3ccsc3-n3c(C)ccc3C)[nH]n2c(=O)c1Cl | ? | 19% | ? | 45µM*[quencher] | 16% | -6%
CCCCn1nnnc1SCC(=O)Nc1ccc(N(C)C)cc1 | 2 | 11% | -2% | 0% | 10µM* | -6%
CCN(CC)S(=O)(=O)c1ccc(C(=O)NCc2ccc3c(c2)cc(C)n3C)cc1 | -25 | 40µM* | ? | 45µM*[fluorescent] | -4% | 6%
O=C(CSc1ncnc2scc(-c3ccccc3)c12)N1CCN(Cc2ccc3c(c2)OCO3)CC1 | ? | 4% | -11% | 45µM*[fluorescent] | / | 14%
CC1CC(OCC(O)C[N+]2(C)CCOCC2)CC(C)(C)C1 (stereo not drawn) | -3 | -4% | 1% | 0% | 2.2µM* | 1%
O=C(NNC(=S)Nc1ccc(OC(F)F)cc1)c1cc2c(s1)CCCC2 | 4 | -13% | 1% | 631µM*[quencher] | 0% | -10%
CCOc1ccc2nc3cc(NCc4ccc(OC)cc4)ccc3c(N)c2c1 | ? | / | 11µM* | / | / | 7%
O=C(NCC(c1cccnc1)N1CCN(Cc2ccccc2)CC1)C(=O)Nc1cccc(F)c1 (stereo not drawn) | / | -14% | / | 0.25µM*[quencher] | / | /
CCOc1ccc2nc(N3CCCC(C(=O)NCCc4ccc(Cl)cc4)C3)sc2c1 (stereo not drawn) | / | 0% | / | -34% | / | /
CCOC(=O)/C(C)=C1\NC(C)(C)Cc2ccccc21 | 0 | 5% | 1% | -3% | 28µM* | 5%
O=C(NCc1cccs1)C1CCN(C(=O)N2CCOc3ccccc32)CC1 | / | -10% | / | 0.56µM*[quencher] | / | /
O=c1oc2c(O)c(O)cc3c(=O)oc4c(O)c(O)cc1c4c23 | / | -2% | / | ? | 28µM*! | ?
COC(=O)CC1Oc2ccc(Cl)cc2-n2cc(-c3ccc(C)cc3)nc21 (stereo not drawn) | / | -8% | / | 22µM*[quencher] | / | /
CCOc1c(Cl)cc(C(=O)N(Cc2ccc(N(C)C)cc2)Cc2ccco2)cc1Cl | / | -12% | / | 1% | / | /
CCOc1ccccc1NC(=O)COC(=O)Cc1ccc(-c2ccccc2)cc1 | -19 | ? | 13% | 32µM*[quencher] | 3% | -2%
CCCCC(CC)C(=O)OCCOCCOCCOC(=O)C(CC)CCCC (stereo not drawn) | / | 1%[201 µM] | / | -3%[201 µM] | / | /
CCOc1ccccc1-c1c2cc(O)c(=O)cc-2oc2cc(O)c(O)cc12 | ? | -6% | ? | 3% | i | ?
SMILES | Menin MLL FP FL | TRb SRC2 PPI | Menin MLL FP TR | TR SRC2 fluor cs | GoLoco inh red | MLL CXXC-DNA inh
O=C(c1cccn1-c1nnc(N2CCCCC2)s1)N1CCN(c2ccc(Cl)cc2)CC1 | / | 7% | / | -1% | / | /
CN(C)/C=N/c1cc(=O)[nH]c(=O)n1CC1CC1 | -3 | 5% | -1% | 0% | 4% | 2%
CNCCCCc1cnc(C)c2[nH]c3ccccc3c12 | -5 | -2% | -27% | -2% | 6% | /
CC(=O)c1ccc(NC(=O)CSc2nccn2C)cc1 | 0 | 5% | / | 0% | 8% | -3%
O=c1cc(-c2ccc(O)cc2)oc2cc(O)cc(O)c12 | ? | ? | 36% | ? | 18µM*! | 7%
Cc1ccc2c(c1)-c1nc(-c3ccc(Cl)cc3)cc(-c3coc4ccccc4c3=O)c1CO2 | / | 0% | / | 10µM*[quencher] | / | /
CC1=C(C(=O)N2CCOCC2)C(c2cc(C)cs2)NC(=O)N1 (stereo not drawn) | -8 | 20µM* | ? | 28µM*[fluorescent] | 5% | 2%
COc1ccc2c(c1)Cc1sc(NC(=O)c3ccccc3C)nc1-2 | / | -12% | / | 0.0028µM*[quencher] | / | /
CCCCOc1ccc(C(=O)NCCS(=O)(=O)N2CCN(c3ccccc3OC)CC2)cc1 | / | 3% | / | -6% | / | /
Cc1ccc(NC(=O)/C(C#N)=C(\N)C(Cl)(Cl)Cl)nc1 | ? | -1% | -23% | 2% | 3.5µM* | -25%
Cc1cc(Cl)ccc1OCC(=O)N(Cc1ccco1)Cc1ccco1 | / | -4% | / | -2% | / | /
Cc1ccc([N+](=O)[O-])cc1N | -1 | 0%[201 µM] | -8% | -2%[201 µM] | 7% | 0%
COc1ccc(S(=O)(=O)NCc2ccc3c(c2)cc(C)n3C)cc1 | -14 | -24% | -13%[11.7 µM] | ? | -20% | -8%
Fc1ccc(C2=CC(c3ccc(F)cc3)n3c(nc4ccccc43)N2)cc1 (stereo not drawn) | / | -1% | / | 2% | / | /
CC1=C(C#N)C(=O)OC(C)(C)C1 | ? | ? | -26% | 45µM*[fluorescent] | -46% | 2%
O=C1OC2(c3ccc(O)cc3Oc3cc(O)ccc32)c2ccccc21 | ? | -19% | ? | -13% | 0.79µM* | /
O=C(/C=C/c1ccc(O)c(O)c1)c1ccc(O[C@@H]2O[C@H](CO)[C@@H](O)[C@H](O)[C@H]2O)c(O)c1O | 6 | 7% | 26% | -17% | / | /
Cc1ccccc1S(=O)(=O)NC1OC(=O)C(Oc2ccccc2)=C1Br (stereo not drawn) | 0 | 2% | ? | 1% | 0% | ?
O=C(NCc1cccnc1)C(=O)NCC(c1cccnc1)N1CCN(c2ccccc2F)CC1 (stereo not drawn) | / | -24% | / | 100µM*[quencher] | / | /
CCCCCCCC1CCC(=O)O1 (stereo not drawn) | / | 8%[201 µM] | / | -3%[201 µM] | / | /
O=C(NCc1cccs1)C1CCN(C(=O)N2CCOc3ccc(Cl)cc32)CC1 | / | -8% | / | 4% | / | /
Clc1ccc(Oc2ncnc3oc(-c4ccccc4)cc23)cc1 | -2 | 3% | 10µM* | -4% | 27% | 7%
O=c1[nH]c2ccccc2c2nc3ccccn3c12 | -3 | 0% | ? | -2% | 4% | -17%
CCCCn1nnnc1SCC(=O)Nc1ccc(F)cc1 | 1 | -5% | 19% | -6% | 3% | -2%
CCOC(=O)Cc1cc(=O)n2[nH]c(C)c(-c3ccccc3)c2n1 | 5 | ? | / | 45µM*[fluorescent] | 119% | -3%
O=C(Cn1c2[n+](c3ccc(C(F)(F)F)cc31)CCCCC2)Nc1ccccc1 | 3 | -12% | -14% | -4% | 3.2µM* | -6%
